Compound activity from PubChem BioAssay.
Rows were chosen to be rich in hits. Some 4.8% of all compounds tested hit in one or more screens of this group.
TGFb inhibitor = qHTS for Inhibitors of TGF-b; AID 588855, 2011; HepG2 CAGA-GFP TGF-b/SMAD3 reporter, GFP fluorescence, 18 h; TGF-beta stimulated, 500 pg/mL final; 410,000 tested, 1.2% active; Potency, µM (top dose mostly 46.1 µM), for the others: top-dose activity, negative = inhibition, hits mostly inhibitors; note: potency is the fitted concentration of half-maximal effect; % is set by controls: 0 for no effect and ±100 for the full control effect; nearly all actives have a fitted effect of over 65% in size
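Inhibition of TGF-beta-driven CAGA-GFP reporter expression in HEPG2 cells is measured by cellular GFP fluorescence after 18 h stimulation with 500 pg/mL recombinant TGF-beta in 1% FBS medium at 37 degrees C.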
ATXN2 expr inh = Primary qHTS for Inhibitors of ATXN expression. Potency, µM (highest dose often 57 µM), for the others: at the top dose activity change, negative = inhibition, usual class: inhibitors. HEK-293 ATXN2-luciferase reporter, luminescence, 24 h. 360,000 tested, 0.72% active; note: potency is the fitted concentration of half-maximal effect; % is set by controls: 0 for no effect and ±100 for the full control effect; nearly all actives have a fitted effect of over 55% in size
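ATXN2-luciferase reporter cells (luciferase flanked by upstream and downstream ATXN2 gene portions) were treated 24 h at 37 °C with compounds at up to 57 uM. SteadyGlo luminescence gave expression; GF-AFC fluorescence gave viability.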
DRD3 agonist = qHTS of D3 Dopamine Receptor Agonist: qHTS | D(3) dopamine receptor (Homo sapiens), P35462 | D3R DiscoveRx beta-arrestin cells, luminescence, 90 min | max activation, % | 410,000 tested, 0.58% active | AID 652048, 2013; in the data active = max activation above about 30%; note: 0% is about no effect
Target sequence (P35462 whole entry, looked up): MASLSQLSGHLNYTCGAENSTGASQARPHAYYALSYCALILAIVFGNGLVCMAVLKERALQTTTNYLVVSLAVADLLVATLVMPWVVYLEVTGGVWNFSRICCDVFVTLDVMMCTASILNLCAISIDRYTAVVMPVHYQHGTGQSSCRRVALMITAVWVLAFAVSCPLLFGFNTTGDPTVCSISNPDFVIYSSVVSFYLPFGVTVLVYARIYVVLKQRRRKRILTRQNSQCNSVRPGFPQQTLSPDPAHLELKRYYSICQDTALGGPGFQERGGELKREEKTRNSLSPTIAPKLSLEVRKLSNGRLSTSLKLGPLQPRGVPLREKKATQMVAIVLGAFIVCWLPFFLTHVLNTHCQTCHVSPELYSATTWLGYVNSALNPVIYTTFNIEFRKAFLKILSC
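Cells at 1500/well, incubated overnight, then treated with pinned compounds (dopamine as control) for 90 min at 37 degrees C. DiscoveRx reagent added for 30 - 60 minutes at room temperature; luminescence read.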
ATXN viability = Viability Counterscreen for Primary qHTS for Inhibitors of ATXN expression. S2 cells (HEK-293 line with an ATXN2-luciferase reporter) viability, CellTiter-Fluor protease fluorescence, 24 h. 400,000 tested, 0.49% active. Potency, µM (titrated, usually from 56.7 µM), usual class: cytotoxic; note: potency is the fitted concentration of half-maximal effect; nearly all actives have a fitted effect of over 40% in size
DRD3 antagonist = qHTS of D3 Dopamine Receptor Antagonist: qHTS | D(3) dopamine receptor (Homo sapiens), P35462 | D3R cells, DiscoveRx beta-arrestin luminescence, antagonist mode; hits give low values | max response, negative = inhibition, % | 360,000 tested, 2.5% active; in the data active = max response below about -50%; inconclusive = no clear call, values can overlap the other calls; note: % is set by controls: 0 for no effect and ±100 for the full control effect
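Cells plated overnight at 1500 cells/well, then exposed to library compounds with dopamine controls for 90 minutes at 37 degrees C. DiscoveRx reagent added for 30–60 minutes at room temperature; luminescence read, quantitative HTS format.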
HepG2 tox = qHTS for Inhibitors of TGF-b: Cytotox Counterscreen; HepG2 CAGA-GFP viability, ATP luminescence, 18 h; Potency, µM (series often up to 46.1 µM), without a hit: at the top dose activity change, negative = cytotoxicity, hits mostly cytotoxic; 410,000 tested, 0.76% active; note: potency is the fitted concentration of half-maximal effect
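CellTiter-Glo luminescence gave cytotoxicity after 18 hours at 37 degrees C. The cells were HepG2 CAGA-GFP in 1% FBS DMEM, stimulated with 500 pg/mL TGF-beta after compound addition. %Activity was normalised to no-cell wells (complete cell-killing) and DMSO (no toxicity), and curves were fitted and classified.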
* = called active by the depositor. Unless noted, calls come from the whole dose curve; as a rule, active = well fitted curve in the direction sought with a large enough effect; inconclusive = small, poorly fitted or top-dose-only effect, or another doubt; inactive = no such curve, though single readings can be large; an effect the other way counts as inactive or inconclusive.

What do the screens show for `COc1ccc(-c2c[n+](CC(=O)c3ccccc3)c3n2CCCCC3)cc1`?
TGFb inhibitor: -11%; DRD3 agonist: -22; ATXN viability: inconclusive; DRD3 antagonist: -61*; HepG2 tox: -3%

How did Cc1ccc(S(=O)(=O)N(C)Cc2nc(-c3ccccc3)oc2C)cc1 do in these assays?
TGFb inhibitor: -14%; ATXN2 expr inh: -18%; DRD3 agonist: 1; ATXN viability: inconclusive; HepG2 tox: -4%

How did CCOC(=O)c1c(S(=O)(=O)NCC2CCN(CCc3cccs3)CC2)c(C)n(C)c1C do in these assays?
TGFb inhibitor: -20%; ATXN2 expr inh: -24%; DRD3 agonist: -23; ATXN viability: inconclusive; DRD3 antagonist: -83*; HepG2 tox: -67%

How did COc1cc(OC)c(NC2=CC(=O)C(=O)c3ccccc32)cc1Cl do in these assays?
TGFb inhibitor: inconclusive; DRD3 agonist: -1; ATXN viability: 18µM*; DRD3 antagonist: -26; HepG2 tox: 0%

What do the screens show for `CCOC(=O)N1CCC(NC(=O)c2ccccc2C(=O)O)CC1`?
TGFb inhibitor: 10%; ATXN2 expr inh: 0%; DRD3 agonist: -5; ATXN viability: inactive; DRD3 antagonist: 29; HepG2 tox: -4%

Results for COc1cccc(NC(=O)C2CCN(c3nc4ccccc4nc3C(F)(F)F)CC2)c1 ?
TGFb inhibitor: inconclusive; ATXN2 expr inh: -35%; DRD3 agonist: 32*; ATXN viability: inconclusive; HepG2 tox: -31%

How did C=C1CCN([C@@H](Cc2ccccc2)C(=O)NCc2ccccc2)S(=O)(=O)c2ccccc21 do in these assays?
TGFb inhibitor: -17%; ATXN2 expr inh: 6%; DRD3 agonist: 0; ATXN viability: inactive; DRD3 antagonist: 47; HepG2 tox: -15%

How did COc1ccc(NC(=O)C2C3C=CC(C3)C2C(=O)NCc2ccco2)c(OC)c1 (stereo not given) do in these assays?
TGFb inhibitor: -3%; ATXN2 expr inh: -5%; DRD3 agonist: 0; ATXN viability: inactive; DRD3 antagonist: -56*; HepG2 tox: 8%

How did Cc1ccc(C)c(OCC(O)CN2CCC(C)CC2)c1C (stereo not given) do in these assays?
TGFb inhibitor: 11%; ATXN2 expr inh: 0%; DRD3 agonist: -14; ATXN viability: inactive; DRD3 antagonist: inconclusive; HepG2 tox: -24%

How did CC[C@H]1OC(=O)[C@H](C)[C@@H](O[C@H]2C[C@@](C)(OC)[C@@H](O)[C@H](C)O2)[C@H](C)[C@@H](O[C@@H]2O[C@H](C)C[C@H](N(C)C)[C@H]2O)[C@](C)(O)C[C@@H](C)[C@@H]2N[C@@H](COCCOC)O[C@@H]([C@H]2C)[C@]1(C)O do in these assays?
DRD3 agonist: -8; ATXN viability: inconclusive

What do the screens show for `Cc1c(CCOc2ccc(C(=O)O)cc2)c2cc(Cl)ccc2n1C(c1ccccc1)c1ccccc1`?
ATXN2 expr inh: -20%

What do the screens show for `Cc1ccn2c(=O)c(C(=O)NCCc3ccccc3)c(O)nc2c1`?
TGFb inhibitor: -1%; ATXN2 expr inh: 9%; DRD3 agonist: 0; ATXN viability: inactive; HepG2 tox: -6%

What do the screens show for `CC(=NNC(=O)c1ccncc1)c1ccc(O)cc1O`?
TGFb inhibitor: -1%; ATXN2 expr inh: 14µM*; DRD3 agonist: 8; ATXN viability: inactive; DRD3 antagonist: 5; HepG2 tox: 10%

Results for COc1ccc(/C=C/C(=O)NC(=S)NNC(=O)c2cccnc2)cc1OC ?
TGFb inhibitor: -2%; ATXN2 expr inh: 14%; DRD3 agonist: 3; ATXN viability: inactive; DRD3 antagonist: -61*; HepG2 tox: -2%

How did OC1CCN(Cc2ccc3c(c2)CN(Cc2ccc(Oc4ncccn4)cc2)CCO3)CC1 do in these assays?
ATXN viability: inactive

What do the screens show for `COc1cccc(/C=N/NC(=O)c2cnccn2)c1OC`?
TGFb inhibitor: 0%; ATXN2 expr inh: 14%; DRD3 agonist: 10; ATXN viability: inactive; DRD3 antagonist: 10; HepG2 tox: 13µM*
